Bioassay records deposited in PubChem BioAssay by National Center for Advancing Translational Sciences (NCATS).
G9a block: blocks human histone lysine methyltransferase G9a. Q96KQ7. G9a H3K9 monomethylation, AlphaScreen, 2 h. Potency, µM (titrated, usually from 102 µM), usual class: inhibitors. 8.8% of 350,000 active; note: nearly all actives have a fitted effect of over 75% in size
Target sequence (Q96KQ7 913-1193 limits assumed): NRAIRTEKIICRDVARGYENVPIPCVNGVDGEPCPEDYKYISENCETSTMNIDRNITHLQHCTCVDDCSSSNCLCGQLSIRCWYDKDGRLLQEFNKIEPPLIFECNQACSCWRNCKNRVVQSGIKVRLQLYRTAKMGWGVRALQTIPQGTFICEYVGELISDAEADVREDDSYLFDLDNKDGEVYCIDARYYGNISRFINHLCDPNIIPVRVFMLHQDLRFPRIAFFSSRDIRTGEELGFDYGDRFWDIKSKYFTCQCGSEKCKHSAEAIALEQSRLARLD
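Using a bead-based AlphaScreen, monomethylated H3K9 product from 2 h room-temperature reactions (G9a 20 nM, peptide 500 nM, SAM 20 uM) was detected with 0.5 ug/mL rabbit anti-H3K9me1 antibody.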
Six1-Eya2 inh: inhibitors of human Six1/Eya2 interaction | 0.56% of 360,000 active | activity change, % (no concentration beside the values) | AlphaScreen GST-Six1/His-Eya2 binding, biochemical; hits give low values | Q15475+O00167; in the data active = activity change below about -65%; inconclusive = mostly about -30% to -63%
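Compounds are tested against tagged Six1 and Eya2 proteins bridged by glutathione donor and nickel acceptor beads; after a one-hour incubation at 37 °C without light, AlphaScreen emission is recorded.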
BAZ2B block: blocks human BAZ2B; Q9UIF8; AlphaScreen BAZ2B-H3K14Ac peptide displacement; Potency, µM (top dose mostly 114 µM), usual class: inhibitors; 4.4% of 360,000 active; note: nearly all actives have a fitted effect of over 60% in size
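Protein-peptide AlphaScreen: BAZ2B 50 nM, b-H3K14Ac 50 nM, 1x PBS pH 7.4 + 0.01% Tween-20. Preincubation 30 min RT; cpd 30 min RT (top 110 uM); beads 20 min RT, light-protected.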
CtBP-E1A inh: inhibitors of CtBP/E1A interaction | AlphaScreen GST-E1A/His-CtBP binding, 1536-well; hits give low values | 0.49% of 340,000 active | activity change, % (concentration not given with the values); in the data active = activity change below about -65%; inconclusive = mostly about -30% to -63%
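Homogeneous bead-based format: GST-tagged E1A captured on glutathione donor beads, His-tagged CtBP on nickel acceptor beads; compounds precede bead addition by 2 h at 37 °C.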
JMJD2A Tudor: inhibitors of human JMJD2A Tudor domain; O75164; AlphaScreen JMJD2A-Tudor / H3K4me3 peptide binding; Potency, µM (doses to about 114 µM), hits mostly inhibitors; 4.4% of 390,000 active; note: nearly all actives have a fitted effect of over 50% in size
HP1b binding inh: blocks HP1-beta chromodomain binding to methylated histone tails | AlphaScreen HP1-beta / biotin-H3K9me3 peptide binding | P83916 | Potency, µM (series often up to 114 µM), most hits filed as inhibitors | 0.56% of 390,000 active | AID 540317; note: nearly all actives have a fitted effect of over 70% in size
Target sequence (P83916 whole entry, looked up): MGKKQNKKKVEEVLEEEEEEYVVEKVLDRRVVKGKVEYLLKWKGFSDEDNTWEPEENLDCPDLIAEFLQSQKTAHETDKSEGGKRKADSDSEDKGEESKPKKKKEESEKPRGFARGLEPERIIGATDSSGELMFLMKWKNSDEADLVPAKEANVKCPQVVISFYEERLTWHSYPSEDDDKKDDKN
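HP1-beta protein (50 nM final) preincubated 30 min at room temperature with biotinylated H3(1-18)K9me3 peptide (50 nM) in PBS pH 7.4, 0.01% Tween-20, then compound added for 30 min. AlphaScreen streptavidin donor/nickel chelate acceptor beads (10 ug/mL final), 30 min dark, luminescence read.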
Each line names hits and unclear results; the compound was inactive in the other large screens. Only some compounds are listed: those with a hit (about 10% of all), similar ones and a draw of the others. Unless noted, calls come from the whole dose curve; as a rule, active = well fitted inhibition curve with a large enough effect; inconclusive = small, poorly fitted or top-dose-only effect; inactive = no such curve, though single readings can be large or run the other way.

Cc1cc2oc(=O)c3c(c2cc1OCc1nn[nH]n1)CCCC3	G9a block 71µM, Six1-Eya2 inh inconclusive, BAZ2B block inconclusive
Fc1cccc(F)c1/C=N/N1CCOCC1	none (no result: BAZ2B block)
Cc1ccc(-c2nc3ccccc3[nH]2)s1	G9a block 7.94µM
CC(=O)Nc1ccc(S(=O)(=O)Oc2ccc(C(=S)N3CCC(O)CC3)cc2)cc1	G9a block 18µM
O=C(O)CN1C(=O)/C(=C/c2ccc(N3CCCCC3)o2)SC1=S	G9a block 25µM, Six1-Eya2 inh inconclusive, BAZ2B block 35µM, JMJD2A Tudor inconclusive, HP1b binding inh inconclusive
CCCOc1ccc(/C(O)=C2\C(=O)C(=O)N(CCCN(C)C)C23C(=O)N(C)c2ccccc23)cc1 (centres undefined)	G9a block 45µM (no result: Six1-Eya2 inh, CtBP-E1A inh, JMJD2A Tudor, HP1b binding inh)
Cc1ccccc1NC(=O)c1sc2nc(N3CCOCC3)c3c(c2c1N)CC(C)(C)OC3	G9a block inconclusive (no result: Six1-Eya2 inh, CtBP-E1A inh)
O=S1(=O)N=C(Oc2cccc(C(F)(F)F)c2)c2ccccc21	none (no result: G9a block, Six1-Eya2 inh, BAZ2B block, CtBP-E1A inh, HP1b binding inh)
CC(C)N(C(=O)[C@H]1C[C@H](CC(=O)NCc2ccco2)C(=O)N2CCc3c([nH]c4cc(-c5ccco5)ccc34)[C@]12C)C(C)C	JMJD2A Tudor 56µM, HP1b binding inh inconclusive (no result: G9a block, BAZ2B block)
COc1ccc(C(=O)N2CCN(C3CCCCC3)CC2)cc1OC	G9a block 10µM, BAZ2B block 50µM, JMJD2A Tudor 28µM, HP1b binding inh inconclusive
Cc1nc2sc(C(c3ccccc3)N3CCN(C(=O)c4ccco4)CC3)c(O)n2n1 (centres undefined)	none
CC(C)(Sc1cc(C(C)(C)C)c(O)c(C(C)(C)C)c1)Sc1cc(C(C)(C)C)c(O)c(C(C)(C)C)c1	none
Cc1[nH]c(=S)c(C#N)c(C)c1CCC#N	G9a block 2.8µM, JMJD2A Tudor 20µM
CCN(CC)C(=O)C1CCCN(Cc2ccccc2C(F)(F)F)C1 (centres undefined)	G9a block inconclusive, BAZ2B block 79µM, JMJD2A Tudor 4.5µM, HP1b binding inh inconclusive
COc1ccc(C(CC(=O)Nc2ccccn2)N2Cc3ccccc3C2=O)cc1OC (centres undefined)	none (no result: CtBP-E1A inh)
CC(=C/c1ccccc1)/C=N/n1c(-c2ccncc2)n[nH]c1=S	BAZ2B block inconclusive, JMJD2A Tudor 10µM, HP1b binding inh inconclusive
CCN(Cc1ccncc1)C(=S)NCc1ccccc1	G9a block 50µM
Cc1ccc(-n2[nH]c(C)c(/C=N/NC(=O)c3ccc(O)cc3O)c2=O)cc1	Six1-Eya2 inh inconclusive, BAZ2B block 28µM, CtBP-E1A inh inconclusive, JMJD2A Tudor 32µM
O=C(CCc1ccc(O)c(O)c1)NNC(=S)Nc1ccc(Br)cc1Cl	G9a block 18µM
O=C(O)c1n[nH]c2ccccc12	G9a block inconclusive, JMJD2A Tudor 28µM
COc1ccc(-c2ccc3c(c2)S(=O)(=O)c2cccc(C(=O)NC[C@@H]4CCCO4)c2C3=O)cc1OC	BAZ2B block inconclusive, JMJD2A Tudor 40µM
Cc1nccn1CC(O)COC1CCCCC1 (centres undefined)	G9a block inconclusive, BAZ2B block 32µM, JMJD2A Tudor 18µM, HP1b binding inh inconclusive
O=C(NNC(=S)NC(=O)c1cccc([N+](=O)[O-])c1)c1ccc(O)cc1	G9a block 20µM
COc1ccc(C2C=C(c3cccs3)Nc3nc(CCCO)nn32)cc1 (centres undefined)	G9a block 40µM, BAZ2B block inconclusive (no result: Six1-Eya2 inh, CtBP-E1A inh, JMJD2A Tudor, HP1b binding inh)
COC(=O)c1cc(NC(=O)c2cccc(C(F)(F)F)c2)c(=O)oc1C	G9a block 28µM
Cc1csc2nc(CNC(=O)CCC(=O)O)cn12	G9a block 50.1µM
COc1ccc(/C=N/NC(=O)c2nn(-c3ccc(Cl)cc3)c(=O)c3c(N)scc23)cc1	G9a block inconclusive
CCOc1ccc(C2=NC(c3ccc(OC)cc3)=Nc3ccc(Cl)cc3N2)cc1	none (no result: Six1-Eya2 inh, CtBP-E1A inh)
Cn1nc(C(=O)NCc2ccc(Cl)cc2)c2c1-c1ccccc1SC2	G9a block inconclusive (no result: Six1-Eya2 inh, CtBP-E1A inh)
Cc1cccc2cc(C#N)c(SCC#N)nc12	G9a block 25µM (no result: CtBP-E1A inh)
CSc1ncccc1C(=O)OCC(=O)N1CCCC1	none (no result: G9a block, BAZ2B block)
O=C(CSc1nnc(-c2ccccc2Br)o1)N1CCOCC1	none
O=C1N/C(=N/Nc2ccccc2)S/C1=C\c1ccccc1	G9a block 7.94µM, BAZ2B block 39.8µM, JMJD2A Tudor 44.7µM, HP1b binding inh inconclusive
NS(=O)(=O)c1ccc(CCNC(=O)C2CC(=O)N(Cc3ccccc3Cl)C2)cc1 (centres undefined)	none
O=C1S/C(=C\c2cccs2)C(=O)N1c1ccc(O)cc1	none (no result: CtBP-E1A inh)
CN(C)CC[C@H](c1ccc(Cl)cc1)c1ccccn1	none (no result: Six1-Eya2 inh, BAZ2B block, CtBP-E1A inh, JMJD2A Tudor, HP1b binding inh)
CCCCNC(=O)c1nn(-c2ccc(C)cc2)c(=O)c2c1c1ccccc1n2C	none (no result: Six1-Eya2 inh, BAZ2B block, CtBP-E1A inh)
Cc1cc(C)nc(NS(=O)(=O)c2ccc(NC(=O)CCC(=O)O)cc2)n1	none (no result: G9a block, BAZ2B block)
NC1(C(=O)O)CCc2cc(C(=O)O)ccc21 (centres undefined)	G9a block 4.47µM (no result: Six1-Eya2 inh, BAZ2B block, CtBP-E1A inh, JMJD2A Tudor, HP1b binding inh)
COc1ccc(N(C(C)=O)S(=O)(=O)c2cc(OC)ccc2OC)cc1	none
COC(=O)CN1C(=O)C(C)(C)c2cc(S(=O)(=O)Nc3ccc(Br)cc3F)ccc21	none (no result: Six1-Eya2 inh, CtBP-E1A inh)
COc1cc(C(=O)N2CCCCCCC2)cc(OC)c1OC	none (no result: Six1-Eya2 inh, BAZ2B block, CtBP-E1A inh, JMJD2A Tudor, HP1b binding inh)
COc1ccc(Cn2ccc3nc(C)c(C(=O)N4CCN(c5ccccc5OC)CC4)cc3c2=O)cc1	none (no result: Six1-Eya2 inh, CtBP-E1A inh)
CCN(C(=O)COC(=O)c1cc(-c2ccc(C)o2)nc2ccccc12)C1CCS(=O)(=O)C1 (centres undefined)	G9a block 2µM, JMJD2A Tudor 89µM
CCN1CCN(c2cc3c(nn2)Oc2ccccc2N3C)CC1	G9a block 50.1µM, Six1-Eya2 inh inconclusive, CtBP-E1A inh inconclusive
CCN1CCC(=NNC(=O)c2ccco2)CC1	G9a block 45µM
Cc1cccc(-c2n[nH]c(=S)n2/N=C/c2ccc(C)s2)c1	G9a block 1.12µM, JMJD2A Tudor inconclusive
O=[N+]([O-])c1ccc(CN2CCCCCC2)s1	G9a block 10µM, BAZ2B block 40µM, JMJD2A Tudor 20µM, HP1b binding inh 3.2µM
CN(C)CCNC(=O)C(=O)C1C(=O)Nc2ccccc21 (centres undefined)	G9a block 31.6µM (no result: Six1-Eya2 inh, CtBP-E1A inh, JMJD2A Tudor, HP1b binding inh)
CC(C)Oc1ccc(/C=N/NC(=O)c2ccc(N(Cc3ccccc3)S(C)(=O)=O)cc2)cc1	none
CCCCNC(=O)c1ccccc1C(=O)NC1(C(=O)NCCCC)CCCC1	none (no result: G9a block, BAZ2B block)
Cn1c(=O)c2c(nc(CN3CCN(c4ccccc4)CC3)n2CCN2CCOCC2)n(C)c1=O	G9a block 50µM
CCN1CCN(C(CNS(=O)(=O)c2cccs2)c2cccnc2)CC1 (centres undefined)	none (no result: G9a block, CtBP-E1A inh)
O=C(O)/C=C/C(=O)Nc1ccc(C(=O)c2ccccc2)cc1	none
COc1cc(CNC(=O)Nc2nnc([C@H]3C[C@H](O)[C@@H](CO)O3)s2)cc(OC)c1OC	none (no result: G9a block, BAZ2B block, JMJD2A Tudor, HP1b binding inh)
CCOc1cc(/C=C(/C#N)c2ccc(F)cc2)ccc1OCc1ccc(C(=O)O)o1	none
